# Assay results: paper PMC4336329 (PLoS ONE, 2015)
# Out of some 310,000 compounds screened, about 14,000 (4.5%) showed an effect of 50% or more. Effects have a minus sign here. The sample as a whole holds a higher share of strong results than the screen did.
# Target: human ether-à-go-go-related gene (hERG) potassium channel (human, UniProt Q12809)
# Assay: primary screen, population patch clamp on CHO cells stably expressing hERG; higher = less effect of the substance
# 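Also: peak tail current of the secondary pulse compared with the same well before compound.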
# Chain of human ether-à-go-go-related gene (hERG) potassium channel (Q12809 whole entry, looked up): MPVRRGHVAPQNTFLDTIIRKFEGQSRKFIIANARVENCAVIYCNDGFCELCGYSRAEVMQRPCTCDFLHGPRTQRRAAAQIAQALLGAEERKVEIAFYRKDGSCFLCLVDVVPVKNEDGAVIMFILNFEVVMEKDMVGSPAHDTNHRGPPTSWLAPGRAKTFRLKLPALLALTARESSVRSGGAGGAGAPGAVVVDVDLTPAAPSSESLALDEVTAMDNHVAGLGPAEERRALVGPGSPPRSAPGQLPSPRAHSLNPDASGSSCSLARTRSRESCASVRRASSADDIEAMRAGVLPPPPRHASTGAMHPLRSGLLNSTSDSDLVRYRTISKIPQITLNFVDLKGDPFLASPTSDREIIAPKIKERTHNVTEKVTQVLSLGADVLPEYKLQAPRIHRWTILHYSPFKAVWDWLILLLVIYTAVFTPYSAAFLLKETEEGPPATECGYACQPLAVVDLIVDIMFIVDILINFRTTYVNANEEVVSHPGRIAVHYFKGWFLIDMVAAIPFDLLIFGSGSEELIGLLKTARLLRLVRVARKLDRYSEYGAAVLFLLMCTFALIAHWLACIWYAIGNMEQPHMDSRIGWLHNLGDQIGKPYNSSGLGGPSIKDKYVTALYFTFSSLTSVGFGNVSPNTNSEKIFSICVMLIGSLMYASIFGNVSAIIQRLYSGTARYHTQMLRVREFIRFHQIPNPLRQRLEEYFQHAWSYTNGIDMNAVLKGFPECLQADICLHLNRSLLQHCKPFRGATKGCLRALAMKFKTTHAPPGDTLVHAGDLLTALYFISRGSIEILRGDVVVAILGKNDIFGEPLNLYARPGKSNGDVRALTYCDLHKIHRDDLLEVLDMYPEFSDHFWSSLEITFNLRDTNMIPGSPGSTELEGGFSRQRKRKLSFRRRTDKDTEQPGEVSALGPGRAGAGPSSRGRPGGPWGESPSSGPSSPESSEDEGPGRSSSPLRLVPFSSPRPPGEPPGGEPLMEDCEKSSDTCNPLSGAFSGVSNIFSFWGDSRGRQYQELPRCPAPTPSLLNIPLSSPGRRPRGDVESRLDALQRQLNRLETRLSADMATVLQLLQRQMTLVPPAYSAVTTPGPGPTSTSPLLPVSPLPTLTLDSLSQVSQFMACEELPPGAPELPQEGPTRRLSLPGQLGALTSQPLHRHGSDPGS
row,SMILES,"hERG current change (%, negative = inhibition) at 10uM"
1,CCOC(=O)c1sc(NC(=O)c2ccc(S(=O)(=O)N3CCOCC3)cc2)nc1-c1ccccc1,-27.6%
2,COc1ccc(CN2CCC(Cc3ccccc3)CC2)c(C)c1C,-23%
3,COc1ccc2c(C(=O)c3ccc(C)cc3)n(CCC(N)=O)[n+]([O-])c2c1,-6.56%
4,CCOc1ccc(CN(C)C(=O)[C@H](Cc2ccccc2)NC(=O)OCc2ccccc2)cc1OC,-15.7%
5,COCC(C)N=C1NN=C(c2cccs2)C(CC(=O)O)S1 (stereo not shown),20%
6,O=C(c1ccc(Cl)cc1)C1CCN(C(=O)c2ccc(F)cc2)CC1,-34.7%
7,CCCc1cc(CNC(=O)C2CCC(=O)N(CCc3cccc(F)c3)C2)on1 (stereo not shown),-49.6%
8,O=C(Nc1ccnn1C1CCN(Cc2cc3ccccc3[nH]2)CC1)C1CCOC1 (stereo not shown),-31.5%
9,COc1ccc(OC)c(NS(=O)(=O)c2ccc(-c3coc(C)n3)cc2)c1,0.503%
10,Cc1cc(C)n2nc(NCc3cccc(Br)c3)nc2n1,-70%
11,Cc1ccc(C)c(-n2c(SCC(=O)Nc3nnc(C)s3)nnc2-c2ccoc2C)c1,5.96%
12,COCCC(=O)N1CCC(n2nccc2NC(=O)c2ccccc2C)CC1,12.6%
13,CCCC/C(O)=C1\C(=O)CCCC1=NCCc1c(C)[nH]c2ccccc12,-12%
14,COc1ccc(C(CNC(=O)c2ccc(OC)c(S(=O)(=O)N3CCCC3)c2)N2CCCC2)cc1 (stereo not shown),9.12%
15,CC(C)(C)NC(=O)C(c1ccc(O)cc1)N(C(=O)CCC(=O)Nc1ccccn1)c1ccc(F)cc1 (stereo not shown),8.1%
16,COc1ccc(-c2cc(C)no2)cc1S(=O)(=O)N1CCCCC1,2.3%
17,COc1ccc2c(c1)c(C(O)CN1CCC(Cc3ccccc3)CC1)c(C)n2C (stereo not shown),-71%
18,Cc1cc(NC(=O)CSc2nc3ccc(Cl)cc3[nH]2)no1,9.82%
19,CCOc1cccc2sc(N(CCN(C)C)C(=O)c3cc4ccccc4cc3OC)nc12.Cl,-68.1%
20,O=C(Nc1ccc(Br)cn1)c1cccc2ccccc12,12.2%
21,CC(=O)N/C(=C\c1ccccc1)C(=O)OCc1ccc(C)cc1,-19.9%
22,Cc1cc(C)c2c(N)c(C(=O)c3cccc(Cl)c3)sc2n1,1.67%

row,SMILES,"hERG current change (%, negative = inhibition) at 10uM"
1,Cc1cccc2cc(CN(Cc3ccco3)C(=O)NC3CCCCC3)c(=O)[nH]c12,-38.9%
2,CC1CCCC(NC(=O)COC(=O)c2ccc3ncsc3c2)C1C (stereo not shown),-3.48%
3,CCOC(=O)C1CCN(c2c(NCc3ccc(C(=O)N(C)Cc4ccccc4)cc3)c(=O)c2=O)CC1,-65.2%
4,C=CCc1ccc(OCC(O)CO)c(OC)c1 (stereo not shown),11.6%
5,Nc1nc(-c2ccc(Cl)cc2)nn1C(=O)c1ccco1,23.3%
6,COc1ccc(-c2cc3c(=O)n(CC(=O)NCCCN4CCN(Cc5ccccc5)CC4)ncn3n2)cc1,-54.8%
7,O=[N+]([O-])c1ccc(Sc2nccn2Cc2ccccc2)c([N+](=O)[O-])c1,-57.9%
8,COc1ccc(CCC(C)NCc2ccc(C(F)(F)F)cc2)cc1 (stereo not shown),-66.3%
9,Cc1ccc2c(c1)C1CN(C)CCC1N2C(=O)c1cccc(S(=O)(=O)N(C)C)c1.c1ccccc1 (stereo not shown),-25%
10,COc1ccc(C(=O)Nc2ccccc2N2CCOCC2)cc1S(=O)(=O)N1CCOCC1,-17.8%
11,OC(CNCCC(c1ccccc1)c1ccccc1)COc1ccccc1 (stereo not shown),-71.4%
12,Cc1ccccc1-c1nc(S(=O)(=O)c2ccc(Cl)cc2)c(NCCN2CCOCC2)o1,-20.2%
13,COc1ccc(C(=O)N/C(=C\c2ccco2)C(=O)NCc2ccco2)cc1,-19.7%
14,Cc1cccc(NC(=O)/C=C/c2ccc3c(c2)OCO3)n1,19.1%
15,CCCNC(=O)CCc1c(C)nc2c(c(C)nn2-c2ccccc2)c1C,0.304%
16,Cc1ccc(-c2nc(N)n(S(C)(=O)=O)n2)cc1,7.05%
17,Cc1nc(-c2cccnc2)sc1C(=O)Nc1ccc(Cl)cc1,-29.2%
18,O=C(NCc1cccc(Cl)c1)c1ccc(CS(=O)Cc2ccccc2Cl)o1 (stereo not shown),-3.52%
19,Cc1ccc(OCC(=O)N2CCN(C(=O)c3ccco3)CC2)cc1,-37.7%
20,Cc1cc(N2CCOCC2)n2ncc(-c3ccccc3)c2n1,-18.5%
21,COc1ccc(N2CCN(C(=O)c3cccc(NC(=O)c4ccco4)c3)CC2)cc1,-43.8%
